Sfp inh: Sfp phosphopantetheinyl transferase inhibition | Potency, µM, most hits filed as inhibitors | Q9F4F7 | 3.5% of 310,000 active | Biochemical Sfp PPTase activity, qHTS;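 note: the enzyme is Sfp with the accession as filed and its product quenches rhodamine fluorescence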
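Fluorescence-quenching assay with 15 nM Sfp, 5 uM rhodamine-CoA and 12.5 uM BHQ-2-labelled ybbR peptide in pH 7.6 Hepes/MgCl2 buffer. Enzyme was pre-incubated with compound for 15 min at room temperature. Rate was taken from the 30-min fluorescence change (525/598 nm).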
HP1b chromo inh: blocks HP1-beta chromodomain binding to methylated histone tails; Potency, µM (highest dose often 114 µM), most hits filed as inhibitors; AlphaScreen HP1-beta / biotin-H3K9me3 peptide binding; 0.56% of 390,000 active; note: nearly all actives have a fitted effect of over 70% in size
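Compound inhibition of the preformed complex between 50 nM HP1-beta and 50 nM biotinylated H3K9me3 peptide was read by AlphaScreen. Buffer was PBS pH 7.4 with 0.01% Tween-20. Incubations ran 30 min at room temperature, with 10 ug/mL donor/acceptor beads.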
BAZ2B inh: blocks human BAZ2B. AlphaScreen BAZ2B-H3K14Ac peptide displacement. 4.4% of 360,000 active. Potency, µM (series often up to 114 µM), most hits filed as inhibitors. AID 504333. Q9UIF8; note: nearly all actives have a fitted effect of over 60% in size
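AlphaScreen displacement of biotin-H3(5-23)K14Ac peptide (50 nM final) from BAZ2B (50 nM final) in PBS pH 7.4, 0.01% Tween-20; complex preformed 30 min RT, then compounds (top 110 uM) 30 min RT, beads 20 min dark.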
L3MBTL1 block: L3MBTL1 (human) inhibition; Q9Y468; 0.66% of 230,000 active; AlphaScreen L3MBTL1–H3K9me1 peptide binding; Potency, µM (highest dose often 57.1 µM), actives largely listed as inhibitors; note: nearly all actives have a fitted effect of over 60% in size
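Displacement of a biotinylated histone H3(1-15) peptide monomethylated at Lys9 (75 nM) from L3MBTL1 (50 nM) was measured by AlphaScreen after a 30 min room-temperature compound incubation; cefsulodin titration served as intraplate control.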
G9a block: G9a (human) methyltransferase inhibition. Q96KQ7. G9a H3K9 monomethylation, AlphaScreen, 2 h. Potency, µM (top dose mostly 102 µM), usual class: inhibitors. 8.8% of 350,000 active; note: nearly all actives have a fitted effect of over 75% in size
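G9a (20 nM) was preincubated 15 min with compound, then reacted 2 h at room temperature with 500 nM biotin-H3K9 peptide and 20 µM SAM. Monomethyl-H3K9 detected by AlphaScreen using anti-H3K9me1 antibody.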
JMJD2A Tudor inh: JMJD2A Tudor domain (human) inhibition; O75164; AlphaScreen JMJD2A-Tudor / H3K4me3 peptide binding; Potency, µM (doses to about 114 µM), hits mostly inhibitors; 4.4% of 390,000 active; AID 504339; note: nearly all actives have a fitted effect of over 50% in size
Large screens that a line does not name were inactive; ! = not active in a repeat. Sampled rows, rich in hits. Any-hit rate of the full collection: about 12%. Calls come from the whole dose curve; as a rule, active = well fitted curve in the direction sought with a large enough effect; inconclusive = small, poorly fitted or top-dose-only effect, or another doubt; inactive = no such curve, though single readings can be large; an effect the other way counts as inactive or inconclusive.

COC(=O)c1[nH]c(C)c(/C(O)=C2\C(=O)C(=O)N(CCN(C)C)C2c2ccccc2OC)c1C (stereo unspecified)	G9a block inconclusive, JMJD2A Tudor inh 44.7µM
COc1ccc(NC(=O)c2cc3cccc(OC)c3oc2=Nc2ccc(C(=O)O)cc2)cc1OC	G9a block 40µM (no result: L3MBTL1 block)
COC(=O)c1ccccc1NC(=O)CCC(=O)N1CCOc2ccccc21	none (no result: Sfp inh, L3MBTL1 block)
CCn1c2ccccc2c2cc(NC(=O)CSc3nnc(-c4ccc(OC)c(OC)c4)n3N)ccc21	none
O=C(NCc1ccco1)/C(=C\c1ccco1)NC(=O)c1ccc(Br)o1	Sfp inh 89µM, L3MBTL1 block inconclusive
Cc1ccc(NC(=O)CSc2ncc3c(n2)-c2ccccc2N(Cc2cccc(F)c2)S3(=O)=O)cc1F	none (no result: Sfp inh, L3MBTL1 block)
CCC(C)Nc1ccc(NC(C)CC)cc1 (stereo unspecified)	HP1b chromo inh inconclusive, BAZ2B inh 35µM, L3MBTL1 block inconclusive, JMJD2A Tudor inh 40µM (no result: Sfp inh)
O=C1c2c(O)cccc2C(C2OC(CO)[C@@H](O)[C@H](O)[C@H]2O)c2cc(CO)cc(O)c21 (stereo partly specified)	G9a block inconclusive (no result: Sfp inh)
O=[N+]([O-])c1ccc(/C=N/n2c(CO)nc3ccccc32)s1	none
Nc1nc(SCC(=O)N2CCN(c3ccccc3)CC2)n[nH]1	G9a block 40µM (no result: L3MBTL1 block)
CCc1nn(CC(=O)NCCCN2CCc3ccccc3C2)c(=O)c2cc3sccc3n12	Sfp inh inconclusive, L3MBTL1 block inconclusive, G9a block 45µM
COc1ccc(CNC(=O)Cn2ncn3nc(-c4cccs4)cc3c2=O)cc1	G9a block inconclusive (no result: Sfp inh, L3MBTL1 block)
CN(C)c1ccc(SC#N)cc1	G9a block 50µM
COc1ccc(NCC(=O)N/N=C/C=C/c2ccccc2[N+](=O)[O-])cc1	BAZ2B inh 40µM, G9a block 11µM, JMJD2A Tudor inh 79µM
COc1ccc(-c2[nH]c(-c3ccc(C)cc3)nc2SCC(=O)NCc2ccco2)cc1OC	G9a block 50.1µM (no result: L3MBTL1 block)
O=C(NCc1ccccc1F)C1CCCN1S(=O)(=O)c1ccc(F)cc1 (stereo unspecified)	none (no result: G9a block)
COc1ccc(C(=O)NC2CC2)cc1OC1CCN(Cc2ccc(F)c(F)c2)CC1	none (no result: L3MBTL1 block)
COCCn1c(C)cc(O)c(C(c2ccccc2)N2CCN(c3ccc(F)cc3)CC2)c1=O (stereo unspecified)	G9a block inconclusive (no result: Sfp inh, L3MBTL1 block)
Cc1ccc(S(=O)(=O)CCc2nnc(N)s2)cc1C	none
CCN(CC)C(=O)CSc1nc2c(sc(=S)n2-c2ccccc2)c(=O)n1-c1ccccc1OC	none (no result: L3MBTL1 block)
CCOc1ccc(CCNC(=O)c2ccc3c(=O)[nH]c4c(C(=O)NC(C)C)sc(=S)n4c3c2)cc1	BAZ2B inh inconclusive, G9a block 44.7µM (no result: L3MBTL1 block)
Cc1cccc(N2NC(=O)/C(=C/c3ccc(-c4ccc(Cl)c(C(=O)O)c4)o3)C2=O)c1	HP1b chromo inh inconclusive, G9a block 13µM, JMJD2A Tudor inh inconclusive (no result: BAZ2B inh, L3MBTL1 block)
COc1ccc(-c2nc(C#N)c(N3CCC(C)CC3)o2)cc1	BAZ2B inh 5.01µM, G9a block 14.1µM, JMJD2A Tudor inh inconclusive (no result: L3MBTL1 block)
COc1ccc(S(=O)(=O)Nc2c(C(=O)O)[nH]c3ccc(OC)cc23)c(OC)c1	Sfp inh 25µM, HP1b chromo inh 45µM, BAZ2B inh 45µM, G9a block 2.2µM, JMJD2A Tudor inh 18µM (no result: L3MBTL1 block)
CCS(=O)(=O)C1=NN2C(=N)/C(=C\c3ccc(OCCOc4cccc(OC)c4)c(OC)c3)C(=O)N=C2S1	BAZ2B inh 35.5µM, G9a block 56.2µM, JMJD2A Tudor inh 56.2µM (no result: L3MBTL1 block)
CCn1c(=O)c(=O)[nH]c2c(=O)oc3ccc(S(=O)(=O)Nc4ccccc4)cc3c21	none (no result: L3MBTL1 block)
Cc1ccc(NS(=O)(=O)c2cccc3nsnc23)cc1	G9a block inconclusive
COc1cccc2cc(-c3nnc(Nc4ccccc4C)s3)c(=O)oc12	none (no result: Sfp inh, L3MBTL1 block)
CCOC(=O)CSc1nc2c(sc(=S)n2-c2ccccc2)c(=O)n1-c1ccc(OC)cc1OC	Sfp inh 31.6µM, HP1b chromo inh inconclusive, G9a block 1.58µM, JMJD2A Tudor inh inconclusive (no result: L3MBTL1 block)
CCOC(=O)C1=C(Cc2ccc(Cl)cc2)C(=O)c2ccccc2C1=O	Sfp inh 3.5µM, HP1b chromo inh 20µM, BAZ2B inh 22µM, G9a block 2.5µM, JMJD2A Tudor inh 35µM (no result: L3MBTL1 block)
O=C1NC(=O)c2cc(Nc3ccccc3)c(Nc3ccccc3)cc21	G9a block 21µM! (no result: HP1b chromo inh, BAZ2B inh, L3MBTL1 block, JMJD2A Tudor inh)
COCCN1C(=O)C(=O)/C(=C(/O)c2ccc(C)cc2)C1c1ccccn1 (stereo unspecified)	G9a block 50µM
C/C(=N\N=C(N)N)c1ccc(C)c(C)c1	none (no result: G9a block)
Cc1ccccc1NCC(=O)N/N=C\C=C\c1cccc([N+](=O)[O-])c1	BAZ2B inh inconclusive, G9a block inconclusive, JMJD2A Tudor inh 50µM
O=C1C2C3C=CC(C4CC34)C2C(=O)N1/N=C/c1ccc(-c2ccc([N+](=O)[O-])cc2)o1 (stereo unspecified)	none
Cc1cccc(OCC(=O)NC2CCCCCC2)c1C	none (no result: L3MBTL1 block, G9a block)
Cc1ccccc1OCC(O)CNCCOc1ccc(C(N)=O)cc1 (stereo unspecified)	none (no result: HP1b chromo inh, BAZ2B inh, L3MBTL1 block, JMJD2A Tudor inh)
N[C@H](C(=O)O)[C@H](O)C(=O)O	Sfp inh 89µM! (no result: HP1b chromo inh, BAZ2B inh, L3MBTL1 block, JMJD2A Tudor inh)
CN(c1ccc(O)cc1)S(=O)(=O)c1ccc2ccccc2c1	none (no result: L3MBTL1 block)
COC(=O)C1=C(C)N(Cc2ccccc2)C(=NCc2cccc(C(F)(F)F)c2)N[C@H]1c1cccc(F)c1	Sfp inh 56µM
COc1ccc(CN(Cc2ccc(C(=O)O)cc2)C(=S)Nc2ccccc2F)cc1OC	Sfp inh 50.1µM (no result: L3MBTL1 block)
CN(C)CCCn1c(=O)n(Cc2ccco2)c(=O)c2c3c(sc21)CCCCC3	Sfp inh 20µM, G9a block inconclusive
CC1CN(C(=S)NC(=O)c2ccccc2)CC(C)O1 (stereo unspecified)	G9a block 71µM (no result: L3MBTL1 block)
Cc1nc(NC(=O)c2cc3ccccc3o2)sc1C	BAZ2B inh 56µM (no result: L3MBTL1 block)
CC[C@H](NC(=O)[C@H](CCC(=O)O)NC(=O)[C@H](CCC(=O)O)NC(=O)[C@H](CC(=O)O[S+](=O)([O-])c1cccc2c(NCCN)cccc12)NC(=O)[C@H](CCC(=O)O)NC(=O)[C@H](CC(=O)O)NC(C)=O)C(=O)ON[C@@H](C)C(=O)N[C@@H](CO)C(=O)N[C@@H](CCCCNC(=O)c1ccc(N=Nc2ccc(N(C)C)cc2)cc1)C(N)=O	none (no result: HP1b chromo inh, BAZ2B inh, L3MBTL1 block, G9a block, JMJD2A Tudor inh)
COc1ccc(S(=O)(=O)Oc2cc(C(=S)N3CCOCC3)ccc2OC)cc1	G9a block 35µM (no result: L3MBTL1 block)
COc1ccc2c(c1)CC/C(=C/c1ccncc1)C2=O	none
COc1cccc(CNC(=O)CCNS(=O)(=O)c2ccc(Br)s2)c1	JMJD2A Tudor inh inconclusive (no result: L3MBTL1 block)
CC(C)(O)c1[nH]c2ccc(C#N)cc2c1C(C)(C)O	L3MBTL1 block inconclusive
C=CCn1c(-c2ccccc2[N+](=O)[O-])n[nH]c1=S	BAZ2B inh inconclusive, G9a block 16µM
CN1C(=O)C2(c3ccccc31)N(c1cccc(F)c1)C(=O)CS2(=O)=O (stereo unspecified)	G9a block 15.8µM (no result: Sfp inh, L3MBTL1 block)
COc1ccc(C(=O)Cc2cc(OC)c(OC)cc2[N+](=O)[O-])c(OC)c1	none

High-throughput results from PubChem BioAssay.
